Test results reported in PubChem BioAssay (NCI).
This is part of a sample that, as a whole, favours compounds with a hit. Of some 79,000 tested, about 15% had one in any assay. Unmarked numbers belong to inactive results. Calls of active or inactive are those of the source. Rule as the data show it: active = growth inhibition above about 70%; inactive = the rest. Where a SMILES comes first, the peptide text is derived from it. The star is where a group is joined. Trt = c1ccc(C(c2ccccc2)(c2ccccc2)*)cc1; Cbz = O=C(OCc1ccccc1)*

Key:
[1] = NCI Yeast Anticancer Drug Screen. Data for the rad50 strain (AID 155);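 also: 0% = growth of vehicle-only cultures of the same strain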; settings: S. cerevisiae rad50 strain growth inhibition, active compounds read high
In short: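 Relative growth inhibition (compound vs vehicle) was measured in yeast with a defined repair-gene alteration.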

[2] = NCI Yeast Anticancer Drug Screen. Data for the mec2-1 strain (AID 157); settings: S. cerevisiae mec2-1 strain, active compounds read high
In short: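 Each compound was tested on mec2-1 yeast, a strain altered in DNA damage repair or cell cycle control. Growth inhibition is reported relative to vehicle.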

[3] = NCI Yeast Anticancer Drug Screen. Data for the sgs1 mgt1 strain (AID 161);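 also: 0% = growth of cultures given vehicle only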; settings: S. cerevisiae sgs1 mgt1 strain, active compounds read high
In short: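 Inhibition of yeast growth, normalised to vehicle-treated controls, is reported for a strain bearing genetic alterations in DNA damage repair.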

[4] = NCI Yeast Anticancer Drug Screen. Data for the cln2 rad14 strain (AID 165);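 also: 0% = growth equal to vehicle treated cultures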; settings: S. cerevisiae cln2 rad14 strain, active compounds read high
In short: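 Test compounds were added to cln2 rad14 yeast cultures; inhibition of growth was then determined by comparison with vehicle treatment.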

[5] = NCI Yeast Anticancer Drug Screen. Data for the bub3 strain (AID 167); settings: S. cerevisiae bub3 mutant strain, active compounds read high
In short: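 Screening used yeast with an engineered genetic alteration affecting cell cycle control. Compound-exposed cultures were compared with vehicle cultures, and reduced growth was taken as inhibition.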

[6] = NCI Yeast Anticancer Drug Screen. Data for the mlh1 rad18 strain (AID 175); settings: S. cerevisiae mlh1 rad18 strain growth inhibition, active compounds read high
In short: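 Inhibition values reflect reduced growth of mutant yeast versus vehicle-treated controls following compound exposure; the mutations affect DNA damage repair.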

[7] = at 5.0 µM (retest, dose inferred, filed as 0.5)
[8] = at 50.0 µM (retest, dose inferred, filed as 5.0)

Row | Structure (SMILES) | growth inhibition [1, 7] | growth inhibition [1, 8] | growth inhibition ([1]; at 50.0 µM) | growth inhibition [2, 7] | growth inhibition [2, 8] | growth inhibition ([2]; at 50.0 µM) | growth inhibition [3, 7] | growth inhibition [3, 8] | growth inhibition ([3]; at 50.0 µM) | growth inhibition [4, 7] | growth inhibition [4, 8] | growth inhibition ([4]; at 50.0 µM) | growth inhibition [5, 7] | growth inhibition [5, 8] | growth inhibition ([5]; at 50.0 µM) | growth inhibition [6, 7] | growth inhibition [6, 8] | growth inhibition ([6]; at 50.0 µM)
1 | CCOc1ccc(-c2nc3ccc(-c4nc5ccc(N6CCN(C)CC6)cc5[nH]4)cc3[nH]2)cc1 | 28% | 98% (active) | 88.7% (active) | 23% | 99% (active) | 92.9% (active) | 42% | 99% (active) | 90.2% (active) | 31% | 52% | 91.5% (active) | 41% | 98% (active) | 89.1% (active) | 57% | 98% (active) | 89% (active)
2 | O=C(CNC(=O)c1ccccc1)Oc1c(Cl)c(Cl)c(Cl)c(Cl)c1Cl | 12% | 61% | 75% (active) | 42% | 82% (active) | 74.8% (active) | 38% | 89% (active) | 90.8% (active) | 7% | 42% | 65.9% | 1% | 45% | 34% | 50% | 90% (active) | 77.5% (active)
3 | COC(=O)c1ncc(Cl)cc1Cl | 3% | -4% | 59.9% | 0% | -7% | 39.8% | 0% | -7% | 58.8% | 7% | -7% | 22.1% | 1% | -19% | 38.4% | 0% | -1% | 46.4%
4 | CC(C)OC(=O)c1cc([N+](=O)[O-])cc([N+](=O)[O-])c1Sc1ncnc2nc[nH]c12 | 49% | 54% | 14.2% | 11% | 49% | 15.5% | 44% | 83% (active) | 20.9% | 44% | 57% | 65.8% | 45% | 79% (active) | 24.7% | 35% | 42% | 66.8%
5 | COC(=O)c1c(C(N)=O)c(C)n(NC(=O)c2ccccc2)c1C | -6% | 4% | 5.75% | -5% | -1% | 2.7% | -6% | 0% | 11.1% | -4% | 6% | 38.9% | -4% | 3% | -2.65% | -4% | 0% | 11.5%
6 | CCC[CH2][Sn]([CH2]CCC)([O]C(=O)c1cccc(F)c1)[O]C(=O)c1cccc(F)c1 | 26% | 26% | 51.5% | -2% | -2% | 33.5% | -1% | -1% | 73.2% (active) | 10% | 10% | 14.9% | -2% | -2% | 49.9% | -1% | -1% | 53%
7 | COC(=O)C(CSC(c1ccccc1)(c1ccccc1)c1ccccc1)NC(=O)C(CC(N)=O)NC(=O)OCc1ccccc1 (stereo not drawn) (Cbz-Asn-Cys(Trt)-OMe; configuration not given here) | 32% | 84% (active) | 73.5% (active) | 13% | 89% (active) | 68.2% | 17% | 94% (active) | 72.5% (active) | 27% | 94% (active) | 72% (active) | 15% | 94% (active) | 68.8% | 27% | 88% (active) | 68.9%
8 | CCCN(CCC)C(=S)N/N=C(/C)c1ccccc1O | -8% | 98% (active) | 77.8% (active) | -29% | 98% (active) | 85.7% (active) | -29% | 97% (active) | 87.2% (active) | -26% | 97% (active) | 86.8% (active) | -58% | 98% (active) | 89% (active) | -23% | 98% (active) | 90.8% (active)
9 | O=C1Nc2ccccc2/C1=C/c1ccc(Cl)c(Cl)c1 | -1% | 71% (active) | 78.3% (active) | -8% | 89% (active) | 80.3% (active) | -4% | 73% (active) | 65.5% | 20% | 94% (active) | 74.1% (active) | -10% | 94% (active) | 74.7% (active) | 5% | 89% (active) | 78% (active)
10 | C[n+]1c(-c2cccc(OCCCCCCCCOc3cccc(-c4c5cc(N)ccc5c5ccc(N)cc5[n+]4C)c3)c2)c2cc(N)ccc2c2ccc(N)cc21 | 99% (active) | 97% (active) | 85.3% (active) | 99% (active) | 99% (active) | 88.2% (active) | 97% (active) | 98% (active) | 89.8% (active) | 98% (active) | 97% (active) | 89.8% (active) | 99% (active) | 98% (active) | 88.5% (active) | 96% (active) | 97% (active) | 89.3% (active)
11 | O=C1Nc2ccccc2/C1=N\N=c1/scc(-c2ccccc2)n1-c1ccccc1 | 13% | 72% (active) | 59.5% | 5% | 74% (active) | 74.5% (active) | 8% | 61% | 62.1% | 10% | 90% (active) | 62.6% | 9% | 87% (active) | 51.7% | 9% | 78% (active) | 88.5% (active)
12 | CCOP(=O)(OCC)/C(=C\NC(=S)N=Nc1c(O)[nH]c2ccccc12)C(=O)OC | 29% | 81% (active) | 19.6% | 4% | 89% (active) | 11.2% | 6% | 83% (active) | 7.85% | 2% | 67% | 46.1% | -8% | 62% | 13.8% | 5% | 84% (active) | 14.6%
13 | CC1(C(Cl)(Cl)Cl)C=CC(O)(C#CC2(O)C=CC(C)(C(Cl)(Cl)Cl)C=C2)C=C1 (stereo unspecified) | 94% (active) | 7% | 94.5% (active) | 91% (active) | 98% (active) | 98.2% (active) | 81% (active) | -7% | 98.3% (active) | 87% (active) | 97% (active) | 95.7% (active) | 98% (active) | 97% (active) | 95.4% (active) | 93% (active) | 98% (active) | 97.8% (active)
14 | Cc1cc(N2C(=O)CSC2=S)ccc1Cl | -3% | 1% | 61.1% | -4% | -2% | 21.9% | -2% | 8% | 79.2% (active) | -2% | -17% | 12.8% | -6% | -1% | 7.95% | -6% | 0% | 51.2%
15 | COc1ccc(C(=O)Oc2c(Br)cc(Br)cc2Br)cc1 | 4% | -3% | 14.2% | 3% | -3% | 12.7% | 8% | 10% | 1.9% | -1% | -30% | -6.5% | 7% | 5% | 87.8% (active) | 1% | 2% | 7.75%
16 | CCNc1ccc2c(c1)Cc1ccccc1-2 | 45% | 91% (active) | 95.2% (active) | 4% | 38% | 59.8% | 62% | 90% (active) | 96% (active) | 3% | 73% (active) | 71.8% (active) | -11% | 33% | 12.1% | 27% | 87% (active) | 90.7% (active)
17 | CCCCCCCC/C=C1\CCC(CN(C)C)C1=O (stereo unspecified) | -2% | 97% (active) | 89.6% (active) | -35% | 99% (active) | 93.2% (active) | -13% | 97% (active) | 90.7% (active) | 8% | 95% (active) | 89.5% (active) | -23% | 98% (active) | 89.6% (active) | -19% | 97% (active) | 89.1% (active)
